# Vaccinia Venus: vaccinia inhibition (Venus reporter). Vaccinia virus Venus reporter expression, fluorescence. Potency, µM (doses to about 36.5 µM), without a hit: at the top dose activity change, negative = inhibition, most hits filed as inhibitors. 330,000 tested, 0.46% active. AID 720580; calls by dose curve; tested in A549 cells; note: % is set by controls: 0 for no effect and ±100 for the full control effect; nearly all actives have a fitted effect of over 30% in size
# NS1 function inh: inhibitors of influenza NS1 protein function. Potency, µM (doses to about 46.1 µM), inactives show at the top dose activity, positive = more growth. 270,000 tested, 0.4% active. AID 2326; calls by dose curve; note: actives are rising curves; nearly all actives have a fitted effect of over 50% in size
#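 Recovery from NS1-induced slow growth read by OD600 in budding yeast switched to galactose assay medium (pH 6.0, -URA) at 1:100 dilution. Compound 23 nl per well; the matching strain lacking NS1 serves as control.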
# VACV mCherry inh: inhibitors of vaccinia virus infection (mCherry reporter signal). Vaccinia virus mCherry reporter infection, fluorescence. 310,000 tested, 0.63% active. Potency, µM (highest dose often 36.5 µM), for inactives: at the top dose activity change, negative = inhibition, most hits filed as inhibitors; calls by dose curve; tested in A549 cells; note: % is set by controls: 0 for no effect and ±100 for the full control effect; nearly all actives have a fitted effect of over 35% in size
# Pf growth 48h: inhibits P. falciparum growth in the first generation, 48 h; AID 504832; P. falciparum luciferase growth in erythrocytes, 48 h; 310,000 tested, 5.9% active; Potency, µM (top dose mostly 28.7 µM), for inactives: top-dose activity change, negative = inhibition, usual class: inhibitors; note: % is set by controls: 0 for no effect and ±100 for the full control effect
#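 Read-out is firefly luciferase luminescence from an integrated reporter in P. falciparum, so falling signal marks reduced parasite growth. Infected erythrocytes were at 2% hematocrit and 0.1% parasitemia (final) in Albumax-supplemented RPMI 1640.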
# HCV inh: HCV inhibition; Huh7.5.1 HCVcc-Cre infection, luciferase reporter, 44 h; AID 651820; 340,000 tested, 3.4% active; Potency, µM (titrated, usually from 41.8 µM), for inactives: at the top dose activity change, negative = inhibition, usual class: inhibitors; note: % is set by controls: 0 for no effect and ±100 for the full control effect
#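 1,000 cells/well; 4 h culture; + compound; + HCVcc-Cre (~0.5 moi); 44 h; luciferase substrate, RT 15 min; read 15 sec.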
# Pf growth 96h: P. falciparum growth inhibition at 96 hours. P. falciparum luciferase reporter growth, 96 h. Potency, µM (series often up to 28.7 µM), inactives show top-dose activity change, negative = inhibition, actives largely listed as inhibitors. 320,000 tested, 6.9% active. AID 504834; note: % is set by controls: 0 for no effect and ±100 for the full control effect
#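 Plates of compound plus infected erythrocytes (2% hematocrit, 0.05% parasitemia final) incubate 96 hours, 37 C, 5% CO2. Detection reagent added; reduced luminescence from the parasites' luciferase reporter flags inhibition.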
# * = called active by the depositor; i = inactive; u = inconclusive; x = no result given. Compounds with a hit are over-represented: about 11% of the library has one in this group of screens. Unless noted, calls come from the whole dose curve; as a rule, active = well fitted inhibition curve with a large enough effect; inconclusive = small, poorly fitted or top-dose-only effect, or another doubt; inactive = no such curve, though single readings can be large or run the other way. Potency is the fitted concentration of half-maximal effect.
SMILES,Vaccinia Venus,NS1 function inh,VACV mCherry inh,Pf growth 48h,HCV inh,Pf growth 96h
C(=N\Nc1nc(N2CCCCC2)nc(N2CCCCC2)n1)/c1c[nH]c2ccccc12,x,0%,x,u,u,6.6µM*
Cn1c(=O)n(C)c2cc(NS(=O)(=O)c3ccc(Br)s3)ccc21,-3%,1%,i,2%,2%,9.3µM*
CCN(CC)S(=O)(=O)c1ccc(-c2nnc(SCC(C)=O)o2)cc1,x,5%,x,x,6%,u
Cc1ccc(-n2ncc(C(=O)NCCN3CCC(Cc4ccccc4)CC3)c2C2CCN(C(=O)OC(C)(C)C)CC2)cc1,11µM*,x,u,x,x,x
NC(=O)CC(NC(=O)c1ccccc1)c1ccc(N2CCN(c3ccc(F)cc3)CC2)c([N+](=O)[O-])c1 (stereo not given),u,8%,-19%,39%,11µM*,58%
O=S(=O)(NCc1cccnc1)c1ccc2c(c1)OCCO2,-6%,16%,-2%,2%,-9%,13µM*
c1cnc(-c2noc(CN3CCN(C4C5CC6CC(C5)CC4C6)CC3)n2)cn1 (stereo not given),x,1%,x,7%,4%,-3%
CN1CCN(c2ccccc2NC(=O)c2ccc([N+](=O)[O-])o2)CC1,u,4%,u,u,u,40%
C=CC[C@@H](CC(=O)N(CCO)Cc1ccccc1)C(=O)NC[C@@H](OC(=O)[C@@H](CC=C)Cc1ccc(F)cc1)c1ccccc1,-7%,x,11%,x,u,x
CC(=O)Nc1ccc(C2CC(c3ccc(Cl)cc3)=NN2c2ccccc2)cc1 (stereo not given),x,1%,x,x,u,4.7µM*
COc1ccc(C(=O)Nc2nnc(S(=O)(=O)N3CCN(c4ccc(F)cc4)CC3)s2)cc1,-26%,x,-26%,x,x,x
CC1=CC(C)C2C(=O)N(c3ccccc3)NC(=O)C2C1 (stereo not given),-9%,2%,-4%,8%,2%,-18%
COc1ccc(CN2CCN(C(=O)C3CCC(CNS(=O)(=O)c4ccccc4)CC3)CC2)c(OC)c1OC (stereo not given),-15%,x,i,u,3.5µM*,u
COc1ccc(-c2cc(N)n(S(=O)(=O)c3ccc(F)cc3)n2)cc1OC,u,4%,7.1µM*,x,10µM*,22%
CCN(CC)S(=O)(=O)c1ccc(N2CCCC2)c(NC(=O)C2=NN(c3ccccc3)C(=O)CC2)c1,x,x,x,10µM*,-25%,15µM*
CCc1noc(C)c1C(=O)N1CCOc2ccc(CN3CCN(c4ccccn4)CC3)cc2C1,-8%,x,-11%,x,x,x
CCN(CC)P1(=O)OC(c2cc(OC)c(OC)c(OC)c2)=Nc2c1c(C)nn2-c1ccccc1 (stereo not given),-2%,-38%,-16%,10µM*,-19%,x
C#CC(=O)N(c1cccc(OC)c1)C(C(=O)NC1CCCC1)c1cccs1 (stereo not given),14µM*,6%,20µM*,31%,0.56µM*,u
O=C1C=CC(O)C2(CO)OC12 (stereo not given),-4%,x,-6%,x,x,x
CC(C)COc1ccc(C(=O)NC(CC(C)C)C(=O)O)cc1 (stereo not given),1%,-76%,-8%,15%,24%,7%
O=C1c2cccc3c([N+](=O)[O-])ccc(c23)C(=O)N1c1ccc(Cl)cn1,36%,-162%,-10%,-1%,10µM*,154%
CC(=O)C1(C)OC(N)=C(C#N)C(c2ccccc2)C1(C#N)C#N (stereo not given),x,11%,x,7%,14%,u
COc1ccc(Br)cc1/C=C/C(=O)Nc1ccc2ccccc2c1,-23%,4%,-28%,-12%,10µM*,12%
Cc1ccc(-c2cc(C(F)F)nc(N3CCOCC3)n2)cc1,u,-2%,-5%,u,5.6µM*,u
C=C(C(=O)c1ccccc1)C(c1ccccc1)C(C)C(=O)c1ccccc1 (stereo not given),u,-1%,u,u,4%,12µM*
SMILES,Vaccinia Venus,NS1 function inh,VACV mCherry inh,Pf growth 48h,HCV inh,Pf growth 96h
Oc1cccc2ccc[n+](CC(O)Cn3c4ccccc4c4ccccc43)c12 (stereo not given),u,22%,-9%,1µM*,22µM*,u
N/C(=N\OC(=O)c1cccc(Br)c1)c1ccc(Br)cc1,-22%,-8%,-6%,48%,13%,1.9µM*
Cc1cccc(-n2c(O)c(C=Nc3ccc4c(c3)OCO4)c3ccccc3c2=O)n1,-6%,u,i,u,u,-15%
Brc1cc(Br)c2nc3c(cc2c1)CCC3,x,-3%,x,16%,10µM*,20%
Cc1onc(-c2c(F)cccc2Cl)c1C(=O)N1CCc2ccccc21,x,3%,x,x,-16%,-15%
COc1ccc(OC)c2c(=O)cc(C(=O)O)[nH]c12,-6%,1%,-8%,10%,8%,-9%
CCOC(=O)C1(CCOc2ccccc2)CCN(Cc2cccc(OCCO)c2)CC1,-9%,-13%,-17%,-3%,-23%,-2%
Cc1cc(Cl)c2c(c1)[C@]1(C(=O)N2)[C@@H]2C(=O)N(Cc3ccccc3)C(=O)[C@@H]2[C@@H]2CCCN21,x,-56%,x,u,u,u
COC(=O)c1c(C)oc2ccc(N(C(=O)c3ccncc3)S(=O)(=O)c3cc(C)ccc3C)cc12,-28%,x,u,x,x,x
Cc1sc2ccccc2[n+]1CCC(=O)O,x,-1%,x,x,x,x
CCOc1ccc(C(=O)OCC(=O)N(Cc2ccccc2)Cc2ccccc2)cc1OC,-15%,x,-16%,12µM*,-18%,u
N#Cc1ccc(CSc2nnc(NC(=O)c3ccc(=O)[nH]c3)s2)cc1,-8%,2%,-3%,u,u,u
NC(=S)N/N=C\c1c(OCc2ccccc2Cl)ccc2ccccc12,u,x,u,10µM*,7.9µM*,42%
CCOCCCNC(=S)Nc1ccc2nc(N3CCCC3)cc(C)c2c1,-13%,6%,-9%,12µM*,u,-5%
Cc1c(Cl)cccc1Nc1nc(N)nc(CN2CCc3ccccc3C2)n1,-27%,1%,u,9.3µM*,u,x
OC1COC(OCc2ccccc2)C(O)C1O (stereo not given),1%,4%,-20%,-2%,u,u
COc1ccc(-c2csc(NC(=O)Nc3ccccc3)n2)cc1,x,3%,x,x,u,-3%
COc1cccc(C2c3[nH]c4ccccc4c3C[C@H]3C(=O)N(c4ccccc4C(=O)NCCCN4CCOCC4)C(=O)N23)c1 (stereo not given in full),-7%,-11%,-17%,15µM*,-1%,12µM*
CC(C)S(=O)(=O)c1csc(NC(=O)Nc2cc(Cl)ccc2Cl)c1Cl,-19%,3%,-4%,u,13µM*,u

# Screening data: PubChem BioAssay, National Center for Advancing Translational Sciences (NCATS)
